A selection: hits, their analogues and other compounds. The true share with any hit is near 21%.
NS1 function inh = qHTS Assay for Inhibitors of Influenza NS1 Protein Function | Potency, µM (series often up to 46.1 µM) | hit rate 0.4% among 270,000 | AID 2326, 2010; calls by dose curve; further: actives are rising curves; nearly all actives have a fitted effect of over 50% in size
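A cell-based growth assay was used: compounds that relieve NS1-induced slow growth of budding yeast raise OD600. Assay medium was yeast nitrogen base with ammonium sulphate and -URA supplement, pH 6.0, with 2% galactose.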
Pf growth 48h = Primary qHTS for delayed death inhibitors of the malarial parasite plastid, 48 hour incubation; P. falciparum luciferase growth in erythrocytes, 48 h; Potency, µM (top dose mostly 28.7 µM), actives largely listed as inhibitors; hit rate 5.9% among 310,000; AID 504832, 2011
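Cell-based growth assay: transgenic P. falciparum expressing firefly luciferase, cultured in red cells within RPMI 1640 containing 0.5% w/v Albumax, 24 mM bicarbonate and gentamycin. A drop in luciferase activity indicates inhibition.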
SARS PLP yeast = qHTS of Yeast-based Assay for SARS-CoV PLP; Potency, µM (highest dose often 32.9 µM), usual class: activators; hit rate 0.19% among 330,000; S. cerevisiae expressing SARS-CoV PLpro, growth rescue; AID 485353, 2010; calls by dose curve; further: nearly all actives have a fitted effect of over 55% in size
Pf growth 96h = Primary qHTS for delayed death inhibitors of the malarial parasite plastid, 96 hour incubation; P. falciparum luciferase reporter growth, 96 h; Potency, µM (series often up to 28.7 µM), most hits filed as inhibitors; hit rate 6.9% among 320,000
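Luminescence readout: decreased luciferase signal marks inhibited growth of reporter-expressing P. falciparum in infected red cells (2% hematocrit, 0.05% parasitemia final), exposed to compound two generations (96 h, 37 C, 5% CO2).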
Shiga inhibitor = A qHTS for Small Molecule Inhibitors of Shiga Toxin; Vero cells, Shiga toxin protein synthesis inhibition reporter; inhibition, % at 38.7 µM; hit rate 9.2% among 290,000; AID 2315, 2010; in the data active means inhibition mostly above about 28%, no sharp cut-off; inactive means mostly below about 43%
Cycloheximide cs = Cycloheximide Counterscreen for Small Molecule Inhibitors of Shiga Toxin | cell reporter, cycloheximide protein synthesis inhibition counterscreen | max response, % | hit rate 12% among 300,000 | AID 2314, 2010; in the data active means max response mostly above about 13%, no sharp cut-off; inactive means mostly below about 14%; further: read at 38.3 µM for the half of the compounds with a filed dose
Hits are given with their value; – = inactive; ? = inconclusive; · = no result shown; [ ] = dose if it differs, or a comment. Unless noted, the call rests on the fitted dose curve; in most records, active means well fitted inhibition curve with a large enough effect; inconclusive means small, poorly fitted or top-dose-only effect, or another doubt; inactive means no such curve, though single readings can be large or run the other way.

SMILES	NS1 function inh	Pf growth 48h	SARS PLP yeast	Pf growth 96h	Shiga inhibitor	Cycloheximide cs
COCCOC(=O)CSc1ncccc1-c1nc2cc(C)c(C)cc2[nH]1	·	–	–	–	–	32.8
O=C(c1ccccc1)C(CCC(CN1CCOCC1)C(=O)c1ccccc1)CN1CCOCC1 (stereo unspecified)	–	–	–	?	–	–
Fc1ccc(NC(=S)N2N=CCC2c2ccccc2)cc1 (stereo unspecified)	–	·	–	–	61.0	80.2
Cc1cccc(C)c1NC(=O)CN(C)CC(=O)N1CC(=O)Nc2ccccc21	·	·	–	·	·	·
Cc1ccc(CNC(=O)c2ccc(C)c(S(=O)(=O)N3CCCCC3)c2)cc1	·	?	–	?	·	·
Cc1nn(-c2ccccc2)c(Cl)c1/C=N/NC(=O)c1ccccc1F	–	–	–	–	64	37
CC(=O)N1CC(C)Sc2ccc(S(=O)(=O)NCCc3ccccc3)cc21 (stereo unspecified)	–	–	–	?	56	32
O=C(/C=C/c1ccco1)Nc1ccc(Cl)c(S(=O)(=O)N2CCOCC2)c1	–	?	–	–	74	20
Cn1c(N/N=C/c2cccs2)cc(=O)n(C)c1=O	–	·	–	–	–	21
Cc1onc(-c2ccccc2)c1C(=O)OCC(=O)NC(=O)c1ccccc1	·	?	–	–	·	·
Fc1cccc(F)c1-c1nc(-c2ccncc2)no1	–	–	–	–	86	48
CN1C2CCC1/C(=C/c1ccccn1)C(=O)/C2=C\c1ccccn1	–	0.657µM	–	0.465µM	–	–
NC(=O)Nc1ccccc1C(=O)Nc1ccc2ccccc2c1	–	–	–	–	·	–
OC(CN1CCCCC1)Cn1c2ccccc2c2cc(Br)ccc21 (stereo unspecified)	–	12µM	–	9.3µM	–	–
CCn1nc(C)cc1C(=O)N1CCCC(CCC(=O)NCc2ccccc2F)C1 (stereo unspecified)	–	–	–	?	–	–
Cc1cs/c(=N\N=C\c2ccccc2)n1Cc1ccco1	–	–	–	?	–	23
Cc1ccc(COc2ccc(CNCCCN3CCCCCC3=O)cc2)cc1	–	?	–	–	70	26
O=C(C1CCCC1)N1CCN(S(=O)(=O)c2cccc(Cl)c2Cl)CC1	–	–	–	–	–	–
CCCC[C@H]1CCCO[C@@](C(=O)NCc2ccccn2)(C(F)(F)F)C1	·	·	·	·	–	–
CCCCCCCCCn1c2c(c(=N)c3c1CCC3)CCC2	–	0.29µM	–	0.13µM	–	–
Cc1c(C(=O)N2CCC(C)CC2)sc2ncnc(N3CCN(c4ccccc4)CC3)c12	–	–	–	–	–	–
Cc1ccc(-c2ccc(C(=O)Nc3ccccc3)o2)c2ccccc12	–	–	–	?	67	36
Cc1cc(-c2csc(NC(=O)c3ccc(S(=O)(=O)N(C)C)cc3)n2)c(C)n1-c1ccccc1	–	?	–	10µM	–	–
CSc1ccccc1NC(=O)CO/N=C(\C)c1cc2ccccc2o1	–	–	–	–	–	18
O=C(O)/C=C/c1cn(-c2ccccc2)nc1-c1cccc([N+](=O)[O-])c1	–	–	–	–	–	–
SMILES	NS1 function inh	Pf growth 48h	SARS PLP yeast	Pf growth 96h	Shiga inhibitor	Cycloheximide cs
O=C(CCC1CCN(Cc2ccc(Cl)cc2)CC1)NC1CC1	–	–	–	1µM	–	–
CCOC(=O)c1cnc2ccc(C(=O)OC)cc2c1NCCc1ccc(OC)c(OC)c1	–	10.4µM	–	–	–	–
NC(=O)c1ccc(NCc2ccco2)c([N+](=O)[O-])c1	–	?	–	–	–	17
CC1(COc2ccc(CC3SC(=O)NC3=O)cc2)CCCCC1 (stereo unspecified)	·	–	·	–	·	·
COC(=O)c1sc(-c2ccc(Cl)cc2)cc1NC(=O)/C=C/C(=O)O	–	–	–	–	–	–
Nc1[nH]c(N=NC(=O)c2ccccc2)c2ccccc12	–	–	–	–	84	53
N#Cc1cc(C#N)c(N2CCN(c3ccccn3)CC2)nc1N	–	–	–	–	60	44
COc1ccccc1CN(C)C(=O)C(NC(=O)Cc1cccc2ccccc12)C(C)C (stereo unspecified)	–	?	–	?	–	–
O=C(N/N=C/c1ccc(Br)s1)c1ccncc1	·	?	–	?	–	–
CCOC(=O)/C(C#N)=N\Nc1cc(Cl)ccc1OC	–	–	–	–	–	–
COc1ccc(C(CNC(=O)CCNC(=O)c2ccccc2Cl)N2CCCC2)cc1 (stereo unspecified)	·	–	–	?	·	·
CC(C)OC(=O)c1sc2nc(-c3ccccc3)ccc2c1N	–	–	–	–	144	66
Cc1ccc(-c2nn(Cc3ccccc3)cc2C=O)cc1	–	–	–	–	55	85
COc1ccc(C(=O)N/N=C/c2ccc(OC)c(CN3CCc4cc(OC)c(OC)cc4C3C)c2)cc1 (stereo unspecified)	·	9.28µM	–	–	–	–
Cc1nn(-c2ccccc2)c(Cl)c1/C=N/NC(=O)c1ccn[nH]1	–	–	–	–	–	21
CCOC(=O)C1CCN(c2nc(N)c3c(N)nc(SCC(=O)O)cc3c2C#N)CC1	–	2.62µM	–	2.62µM	–	–
Cc1csc(=O)n1CCC(=O)OCC(=O)Nc1cc([N+](=O)[O-])ccc1Cl	·	–	–	–	·	·
COc1ccc(N2Cc3ccccc3/C2=N\C(=O)Nc2ccccc2)cc1	·	–	–	–	–	23
COc1cc(CNc2nc3ccccc3[nH]2)cc(OC)c1OC	–	–	–	–	–	–
CCOC(=O)N1CCN(C2=C(NS(=O)(=O)c3ccccc3)C(=O)c3ccccc3C2=O)CC1	–	13µM	–	9.3µM	–	–
Cc1ccc(NC(=O)CN(C)CC(=O)Nc2ccc(N3CCOCC3)cc2)cc1F	–	–	–	–	–	–
CCCn1c(=O)c2sccc2n2c(CCCC(=O)NCc3cccnc3)nnc12	–	–	–	–	–	–
CC(=O)Nc1ccc(NC(=O)CCCc2ccccc2)cc1	–	–	–	–	–	31
CCN1CCN(c2ccccc2NC(=O)c2ccc(-n3cccn3)cc2)CC1	·	?	–	–	·	·
CCOc1ccc(-c2ccc(SCC(=O)NC3CCCCC3)nn2)cc1	–	–	–	–	–	17
COc1ccc(C(=O)Nc2ccccc2C(=O)O)cc1Cl	–	–	–	–	66	27
O=C(NC1CCN(Cc2ccccc2)CC1)c1cccc(S(=O)(=O)Nc2ccc(F)cc2)c1	·	4.1µM	–	2.1µM	·	·
O=C1CN(C(=O)COC(=O)c2ccc[n+]([O-])c2)c2ccccc2N1	·	–	–	–	–	–
COc1ccc(CCNC(=O)COc2nncc3ccccc23)cc1	·	–	–	–	–	–
O=C(c1ccc(C#CC2(O)CCCCC2)cc1)N1CCN(C(c2ccccc2)c2ccccc2)CC1	–	·	–	–	–	21

Source: PubChem BioAssay
